Compound activity (PubChem BioAssay)
Most compounds without a hit are left out; they make up all but 27% or so of the library.
CYP2C19 activ: human CYP2C19 activators, primary screen, biochemical, luminescence. Cytochrome P450 2C19 (Homo sapiens), P33261. recombinant CYP2C19, luciferin-H EGE luminescence; hits give high values; 0 = fully inhibited enzyme, 1 = untreated enzyme. activation factor at 5 µM. 96,000 tested, under 10 active. AID 1025, 2008;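 active = activation factor of at least 2 at 5 µM in the primary screen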;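 also: 0 = wells with 2.5 mM tranylcypromine and 1 = vehicle-only wells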
Target sequence (P33261 whole entry, looked up): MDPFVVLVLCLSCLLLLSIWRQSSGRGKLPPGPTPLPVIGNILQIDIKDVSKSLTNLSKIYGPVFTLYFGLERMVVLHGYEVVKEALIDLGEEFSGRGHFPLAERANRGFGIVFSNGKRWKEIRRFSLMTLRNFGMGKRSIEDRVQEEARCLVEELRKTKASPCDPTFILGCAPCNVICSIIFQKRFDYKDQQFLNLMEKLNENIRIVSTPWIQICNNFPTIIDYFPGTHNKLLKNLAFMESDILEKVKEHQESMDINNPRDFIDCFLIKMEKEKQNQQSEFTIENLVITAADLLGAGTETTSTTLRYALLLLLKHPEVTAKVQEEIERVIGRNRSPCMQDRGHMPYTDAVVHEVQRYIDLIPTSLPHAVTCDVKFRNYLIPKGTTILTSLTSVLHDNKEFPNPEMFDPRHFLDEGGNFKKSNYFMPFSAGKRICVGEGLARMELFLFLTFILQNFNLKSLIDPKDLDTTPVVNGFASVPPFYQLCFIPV
sEH inh: soluble epoxide hydrolase inhibitors, primary screen, biochemical, human sEH. 91,000 compounds, 0.34% hits. recombinant human sEH enzymatic activity assay. inhibition, % at 2 µM. Bifunctional epoxide hydrolase 2 (Homo sapiens), P34913; in the data active = inhibition above about 80%
CYP2C19 inhib: blockers of cytochrome P450 2C19 activity – biochemical, luminescence, ADME assay, primary screen; P33261; CYP2C19 Supersomes, luciferin-H EGE luminescence, 30 min; inhibition, % at 5 µM; 96,000 compounds, 21% hits; AID 778, 2007;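 active = CYP2C19 inhibition above a set limit at 5 µM in the primary screen, cut at about 50% in these data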;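 also: plate controls were negative control wells for no effect and 2.5 mM tranylcypromine positive control for full effect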
CYP2C9 act: human CYP2C9 activators, primary screen, biochemical, luminescence | recombinant CYP2C9, luciferin-H conversion; hits give high values; factor 1 = untreated enzyme, 0 = blocked | activation factor at 5 µM | 96,000 compounds, 1.4% hits | Cytochrome P450 2C9 (Homo sapiens), P11712;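 active = activation factor of 2 or more for CYP2C9 at a 5 µM dose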;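 also: 0 = sulfaphenazole-blocked wells and 1 = vehicle-only wells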
CYP2C9 inhib: blockers of cytochrome P450 2C9 activity – biochemical, luminescence, ADME assay, primary screen; P11712; CYP2C9 Supersomes, luciferin-H conversion; inhibition, % at 5 µM; 96,000 compounds, 20% hits; AID 777, 2007;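 active = blocking of liver enzyme CYP2C9 beyond about 50% at 5 µM, limit read from the data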
sEH activator: soluble epoxide hydrolase activators, primary screen, biochemical, human sEH | Bifunctional epoxide hydrolase 2 (Homo sapiens), P34913 | 91,000 compounds, 0.04% hits | purified human sEH enzymatic activity, activator screen | activation, % at 2 µM; in the data active = activation above about 37%
Active calls of the source: *; . = no result shown.

SMILES	CYP2C19 activ	sEH inh	CYP2C19 inhib	CYP2C9 act	CYP2C9 inhib	sEH activator
Cc1c(C(=O)OC2CCCC2C)[nH]c2c1C(=O)CCC2 (configuration not stated)	1	.	5	0.5	54*	.
CC1CCN(S(=O)(=O)c2cccc(-c3cn4cc(Cl)ccc4n3)c2)CC1	0.5	-15	46	0.4	61*	14
CC(=O)Nc1ccc(S(=O)(=O)NC(CC(=O)NCCC2=CCCCC2)C(C)C)cc1 (configuration not stated)	0.1	12	95*	0.7	32	-13
CCOC(=O)Cc1csc(NC(=O)CC(C)(C)C)n1	1	-10	3	1	-1	14
CCN(Cc1ccccc1)C(c1ccc(C(F)(F)F)cc1)c1nnnn1C(C)(C)C (configuration not stated)	.	48	.	.	.	-45
Cc1nc(-c2cccc(NS(=O)(=O)c3cccc4ccccc34)c2)cs1	0	0	98*	1.1	-6	2
Cc1ccccc1C(=O)NC1CCN(Cc2nnnn2C2CCCC2)CC1	.	4	.	.	.	-5
Cc1ccccc1-c1nn2c(-c3ccccc3)nnc2s1	0.1	.	87*	0.4	56*	.
COC(=O)C1=C(C)OC(N)=C(C#N)C1c1ccc(OC)c(OC)c1OC (configuration not stated)	0.4	8	58*	0.5	54*	-8
COc1ccc(CN2CCC(C(=O)NCCc3ccc(OC)c(OC)c3)CC2)c(OC)c1	0.9	-17	6	0.9	13	18
Cc1[nH]n(-c2ccc([N+](=O)[O-])cc2)c(=O)c1C=NCCN1CCN(C(=O)c2cccc(F)c2)CC1	0.7	-4	33	0.5	48	0
CCCNC(=O)c1ccc2c(c1)C1C3CCC(C3)C1C(c1ccccc1)N2 (configuration not stated)	0.1	46	89*	0	100*	-45
Cc1ccc(C)c(N2CCN(C(=O)CCCn3c(=S)[nH]c4cc5c(cc4c3=O)OCO5)CC2)c1	0.5	18	54*	0.2	77*	-16
Cc1nn(Cc2ccc(C(=O)Nc3nccs3)cc2)c(C)c1Cl	1	15	1	0.9	8	-14
Cn1c(=O)c2c(nc(CN3CCN(C(=O)c4ccco4)CC3)n2Cc2ccc(Cl)cc2)n(C)c1=O	0.9	.	12	0.8	23	.
O=C(Nc1ccc(Cl)cc1)Nc1ccc2c(c1)N1CCN=C1S2	0.6	61	42	0.3	67*	-61
Cc1ccc(S(=O)(=O)N2CCN(C(=O)c3cc4c(C)nn(-c5ccccc5C)c4s3)CC2)cc1	0.6	0	42	0.4	63*	3
COc1ccc(-n2ccc(-c3nn(-c4cccc(C(F)(F)F)c4)ccc3=O)n2)cc1	0.2	0	82*	0.2	83*	2
COc1ccc(CSc2nnnn2Cc2ccccc2)cc1OC	0.1	.	89*	0.3	75*	.
Cc1cc(C)cc(N(CC(=O)NC2CCCCC2)C(=O)CCC(=O)Nc2cc(C)ccn2)c1	0.5	.	46	0.5	46	.
Cc1ccc(-n2nnnc2SCC(=O)c2c(N)n(CC(C)C)c(=O)n(C)c2=O)cc1	0.8	12	22	0.8	19	-14
O=C(N1CCOCC1)N1CCC(NC(=O)C23CC4CC(CC(C4)C2)C3)CC1	.	12	.	.	.	-12
O=C(c1ccc(Nc2cccc(C(F)(F)F)c2)nc1)N1CCCC1	0.4	.	60*	0.3	66*	.
COc1c(Cl)cc(Cl)cc1C(=O)n1nc(C)cc1C	.	-2	.	.	.	4
CSc1ccccc1NS(=O)(=O)c1ccccc1	0.1	2	87*	4.6*	-360	-4
SMILES	CYP2C19 activ	sEH inh	CYP2C19 inhib	CYP2C9 act	CYP2C9 inhib	sEH activator
CC(CCO)Nc1nc2c(c(=O)n(C)c(=O)n2C)n1Cc1cccc(Br)c1 (configuration not stated)	0.4	-10	60*	0.5	49	10
CN(C)CCNC(=O)c1cc2cc(Br)ccc2oc1=O	0.8	.	18	0.6	44	.
O=C(Nc1ccccc1)N1CCN(c2nc3ccccc3s2)CC1	0.4	-1	63*	0.4	59*	3
CN1CCN(c2nc(-c3ccncc3)nc3ccccc23)CC1	0.7	1	28	0.8	20	-1
C/C(=N\OC(=O)c1ccc(OC(C)C)cc1)c1ccc(C)c(C)c1	0.4	13	56*	0.4	56*	-12
Cc1cc(NC(=O)c2cc(-c3ccc4c(c3)OCO4)on2)n(-c2ccccc2)n1	0.8	-15	20	0.9	12	16
CCOC(=O)/C(C#N)=C/c1cc(C)n(-c2ccc(C)cc2)c1C	0.8	0	16	0.4	55*	-2
COc1ccc2[nH]c(C)c(CN3CCC(C)CC3)c(=O)c2c1	1.2	.	-15	1.1	-11	.
O=C(Nc1ccc(F)cc1)c1sc2cc(C(F)(F)F)cnc2c1-c1cccs1	0.9	-6	8	0.7	25	7
O=C(NC1CCCCCC1)c1ccc(CN2CCOCC2)cc1	0.9	14	6	0.9	12	-14
COc1cccc(-c2nc(NC(C)(C)C)c3ccccc3n2)c1O	0.7	.	31	0.2	84*	.
CC(C)(NO)/C(=N/O)c1ccc(Br)cc1	0.4	-4	64*	0.9	10	4
COc1ccc2nc(SCC(=O)N(C)C3CCCCC3)c(C#N)cc2c1	0.6	-10	37	1	0	10
Cc1ccc(Cn2nnnc2CN2CCC(O)(c3ccc(F)cc3)CC2)cc1	0.7	8	34	0.6	37	-9
COc1ccccc1NC(=O)CN(Cc1ccco1)C(=O)c1ccc(-n2nc(C)cc2C)cc1	0.9	-9	11	0.1	94*	8
OC(COCC1CC=CCC1)Cn1cnc2ccccc21 (configuration not stated)	0.3	8	72*	0.6	39	-6
Cc1cc(Nc2ccc(F)cc2Cl)n2ncnc2n1	1.2	.	-21	1	-4	.
CNc1nc(-c2c[nH]c3ccccc23)cs1	0.3	-6	73*	0.2	78*	8
Cc1nc(SCC(=O)NCCc2ccccc2)c2oc3ccccc3c2n1	0.4	9	65*	0.4	58*	-9
CCOC(=O)C1CCCN(c2ncnc3c2oc2ccccc23)C1 (configuration not stated)	0.3	-6	69*	0.5	46	4
Cc1nc2ccccc2c2c1C(=O)N(C(C)C)C2=O	0.3	-6	70*	1	3	6
CCOC(=O)CSc1nc2ccccc2c(=O)n1NC(=O)c1ccccc1	1	-5	2	0.3	67*	5
CCOc1cc(C)c(Cl)cc1S(=O)(=O)NCC1CCCO1 (configuration not stated)	0.1	25	90*	1.2	-25	-21
